The results in this text go back to PubChem BioAssay AID588475 (Sanford-Burnham Center for Chemical Genomics, 2011).

In all, about 350,000 compounds went through this assay and about 2,100 (0.6%) were called active.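 Rule for the calls: active = inhibition of the ligand-induced calcium signal above about 50% at the single tested concentration (limit read from the data); inactive = the rest.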 Shown is part of a subset that was picked to be rich in actives.

A short description of the assay: antagonists of CRF-BP/CRF-R2 complex, primary screen, cell-based, HEK293, calcium dye fluorescence, uHTS (AID 588475). To be noted: CRF-induced calcium fluorescence, at 11.8 µM, stronger effect = higher value.
For the compound `COc1ccc(Br)cc1/C=N/Nc1ccc(S(=O)(=O)Nc2ccccc2C(=O)O)cc1[N+](=O)[O-]`, the inhibition is 14.6% (inactive). As to `COc1cc(NC(=O)c2ccccc2NS(=O)(=O)c2ccc(Cl)s2)cc(OC)c1`, the inhibition is 90.5% (active).

Consider `CCOC(=O)Cn1c2c(c(-c3ccccc3OC)cc1=O)CCCC2`, for which the inhibition was 57.5% (active). For `COc1cc(/C=C(/NC(=O)c2ccc(Cl)cc2Cl)C(=O)O)cc(OC)c1OC` the value was -5.5% (inactive). For `CCc1nn(CC(=O)N2CCN(c3cc(C)ccc3C)CC2)c(=O)c2cc3occc3n12`, the inhibition is 3.13% (inactive). Under `Cc1nc2c(C(=O)NCc3ccc4c(c3)OCO4)c[nH]n2c(=O)c1Cc1ccccc1F` stands 53.2% (active).

With `CCc1ccc(NC(=O)CC2C(=O)NCCN2C(=S)Nc2ccccc2)cc1` (configuration not stated), the inhibition was -42.6% (inactive). With `C/C(=N/NC(=O)CSc1ccccn1)c1ccc([N+](=O)[O-])cc1`, the inhibition is 1.41% (inactive).

Regarding `Cc1nc2sc(C(c3ccco3)N3CCC4(CC3)OCCO4)c(O)n2n1` (configuration not stated), the inhibition is 11.4% (inactive). As for `Cc1cc(=O)oc2c(C(=O)c3ccccc3)c(OCC(N)=O)ccc12`, the inhibition is 21.9% (inactive). For `O=C(O)CSCC(=O)Nc1ccc(C(F)(F)F)cc1` the value was -14.8% (inactive). Under `COc1cccc(C(=O)N2CCCC(CCC(=O)NCc3ccc(F)c(F)c3)C2)c1` (configuration not stated) stands 50.4% (active). As for `CCC(C)N(C(=O)CSc1ncnc2c1cnn2-c1ccccc1)C1CCS(=O)(=O)C1` (configuration not stated), the inhibition is -8.13% (inactive). Take `CCc1ccc(S(=O)(=O)NCC(O)COc2ccc(OC)cc2)cc1` (configuration not stated): the inhibition is -4.68% (inactive). Turning to `CCCC(=O)Nc1cc(OCC)c(NC(=O)NC2CCCCC2)cc1OCC`, the inhibition is 15.3% (inactive). For `COCCN(C(=S)Nc1ccccc1OC)C1CCN(C(C)C)CC1` the value was -0.52% (inactive); for `COc1ccc(Cl)cc1NC(=O)CNc1ccccc1F`, 61.7% (active). For `Cn1cc(S(=O)(=O)N2CCN(c3ccc(F)cc3)CC2)c(=O)n(C)c1=O` the value was -4.51% (inactive). With `CCNC(=O)CC1C(=O)N(c2ccc(F)cc2)C(=O)N1CCc1sccc1C` (configuration not stated), the inhibition is 3.16% (inactive). For the compound `O=C(Cc1ccc(Br)cc1)NCCc1ccccc1`, the inhibition was -0.6% (inactive). Under `Cc1ccc(NS(=O)(=O)c2cccs2)cc1S(=O)(=O)N1CCCCCC1` stands 122% (active); under `CN(CC(=O)Nc1cccc(F)c1)C(=O)CC1CCCC1`, -9.75% (inactive); under `Cc1ccc(NC(=O)c2oc3ccccc3c2C)c([N+](=O)[O-])c1`, -13.1% (inactive). As for `COCCNC(=O)c1ccc(-n2c(SCc3cccnc3)nc3ccccc3c2=O)cc1`, the inhibition was -8.33% (inactive). As for `COCC(C)n1c(SCc2ccc(C(=O)OC)o2)nc2ccccc2c1=O` (configuration not stated), the inhibition was 51.9% (active). Under `S=c1[nH]ccn1-c1ccc(Cl)cc1` stands -16.2% (inactive); under `O=C(CCOc1ccccc1)NCc1ccccc1`, 2.03% (inactive); under `COc1ccc(CC(NC(C)=O)C(=O)NC2CCN(C(=O)c3ccc(Cl)cc3)CC2)cc1` (configuration not stated), 13.1% (inactive). Under `CCOC(=O)c1nnn(-c2nonc2-n2cccc2)c1CN1CCC(C(=O)OCC)CC1` stands 17.9% (inactive); under `CCn1c(SCC(=O)NC2CC2)nnc1-c1ccncc1`, 52% (active); under `O=C(Cn1cnc([N+](=O)[O-])n1)NCCc1ccccc1`, 67.5% (active). For `COc1ccc(NC(=O)C2=C(C)NC(=O)NC2c2ccccc2[N+](=O)[O-])cc1` (configuration not stated) the value was -10% (inactive); for `CC(C)(C)c1ccc(/C=C2\SC(=O)N=C2N)cc1`, 9.93% (inactive); for `O=C(NNC(=S)NCCCN1CCOCC1)c1ccncc1`, 1.88% (inactive). Consider `COc1ccc(/C=C2\SC(=S)N(CCC(=O)N3CCOCC3)C2=O)cc1OC`, for which the inhibition was -7.34% (inactive). For `COc1ccc(S(=O)(=O)N2CCOCC2)cc1NC(=O)CC1CC2CCC1C2` (configuration not stated) the value was 80.4% (active); for `CS(=O)(=O)N(Cc1nc2sc3c(c2c(=O)[nH]1)CCCC3)C1CCCCC1`, -0.95% (inactive); for `CC(=O)n1cc([C@H]2C=C(C(=O)N3CCOCC3)O[C@@H](OCc3ccc(CO)cc3)C2)c2ccccc21`, -5.43% (inactive). Under `COc1ccc(C)cc1NC(=O)CSc1ccc(Cl)cc1` stands 5.69% (inactive); under `COC(=O)Cn1cnc2scc(-c3ccc(C)c(C)c3)c2c1=O`, 0.19% (inactive). Take `Cc1cc(C)c2c(=O)[nH]c(SCC(=O)Nc3ccc(Br)cc3)nc2n1`: the inhibition was -6.59% (inactive). With `COc1cc(OC)cc(C(=O)N[C@H](C(=O)OCC(=O)NC(C)c2ccccc2)C(C)C)c1` (some centres not stated), the inhibition is -108% (inactive). Regarding `O=C(NC(=S)Nc1ccccc1N1CCCCC1)c1ccc(F)cc1`, the inhibition is -90.3% (inactive). With `CCn1c(SCC(=O)NC2CC2)nnc1-c1ccccn1`, the inhibition is 2.34% (inactive). As to `C/C(=N\Nc1ccccc1)c1cccs1`, the inhibition was -0.14% (inactive).

For the compound `O=C(CCN1C(=O)c2ccccc2C1=O)Nc1cccc(F)c1`, the inhibition was -0.74% (inactive). With `O=C(COC(=O)c1ccc(N2CCCC2=O)cc1)c1ccc(OC(F)F)cc1`, the inhibition was 4.33% (inactive). Take `Fc1ccccc1CNC(=S)Nc1ccc(Cl)cc1`: the inhibition is 66% (active). Under `CN(C)C(=O)c1nc2ccc(Cl)cn2c1CNCc1cccc(OC(F)(F)F)c1` stands 21% (inactive); under `Cc1ccc(C)c(NC(=O)C(OC(=O)c2ccc(C)s2)c2ccccc2)c1` (configuration not stated), -6.3% (inactive); under `COc1ccc(C(=O)NCCNc2ccc([N+](=O)[O-])cn2)cc1`, 3.69% (inactive). Consider `Cc1cccc(OCCC(=O)Nc2cc(S(=O)(=O)N3CCCCC3)ccc2N2CCOCC2)c1`, for which the inhibition was -1.67% (inactive). In the case of `Cc1oc2c(c1C(=O)N1CCOCC1)C(=O)c1ccccc1C2=O`, the inhibition was 3.77% (inactive). Under `O=C(NNc1c2ccccc2nc2ccccc12)c1cc2ccccc2cc1O` stands 53.2% (active); under `CCCN1C2=C(C(=O)CCC2)C(c2ccc(O)c(Br)c2)C2=C1CCCC2=O`, -18.3% (inactive).

For `CN(C(=O)CCNC(=O)Cn1ccc2ccccc2c1=O)c1ccc(Br)cc1`, the inhibition was 1.39% (inactive). Under `COCCCNC(=O)c1ccc(CNS(=O)(=O)c2ccc(NC(C)=O)cc2)cc1` stands -2.43% (inactive); under `COc1ccc(SC[C@H](Cc2ccccc2)N2CCN(CCc3ccccc3)CCC2=O)cc1`, -0.63% (inactive). Turning to `O=[N+]([O-])c1ccc(NS(=O)(=O)c2ccccc2)c(Cl)c1`, the inhibition is 55.9% (active). `O=S(=O)(Nc1ccccc1N1CCOCC1)c1ccc(Cl)s1`: the inhibition was -0.68% (inactive). As for `O=C1c2ccccc2C2=Nc3ccccc3SC(c3ccccc3F)C12` (configuration not stated), the inhibition is -94.9% (inactive). In the case of `NC(=O)CSC1=Nc2ccccc2C2=NC(CCC(=O)NCc3ccc(F)cc3)C(=O)N12` (configuration not stated), the inhibition was 15.6% (inactive). For `Cc1ccc(CNC(=O)c2cc(-c3ccccc3C)n(CC3CC(c4cccc([N+](=O)[O-])c4)=NO3)n2)cc1` (configuration not stated), the inhibition was 78.1% (active). Under `N#CCc1c[nH]c2ccc([N+](=O)[O-])cc12` stands 2.31% (inactive); under `CN1CCOC1c1ccc(C2OCCN2C)cc1` (configuration not stated), 4.93% (inactive); under `Cc1cc([N+](=O)[O-])ccc1NS(=O)(=O)c1ccccc1`, 17.8% (inactive).

Regarding `CCOC(=O)N1CCC(NC(=O)C(NS(=O)(=O)c2ccc3c(c2)CCN3C(=O)CC)C(C)C)CC1` (configuration not stated), the inhibition is -2.51% (inactive). For `CC(C)Oc1ccc(Cc2n[nH]c(=S)n2Cc2ccccc2)cc1Cl`, the inhibition is 2.65% (inactive).

For the compound `CC(C)(C)NC(=O)CN1CCC(NC(=O)C23CC4CC(CC(C4)C2)C3)CC1`, the inhibition is -2.97% (inactive).

In the case of `CCOc1ccc(NC(=O)Nc2cc(C)ccc2OC)cc1`, the inhibition is 54.1% (active). For `Cc1cccc(CSc2nnc(C)c(=O)n2N)c1` the value was 18.4% (inactive). For `CCOP(=O)(OCC)C(Nc1cccc(C)c1)c1ccc(F)cc1` (configuration not stated) the value was -6.82% (inactive); for `O=C(NNS(=O)(=O)c1ccc(F)cc1)c1ccc([N+](=O)[O-])cc1Cl`, 0.78% (inactive); for `CCNC(=O)NNC(=O)C1CC(c2cccs2)=NO1` (configuration not stated), 0.63% (inactive). With `COc1ccc(S(=O)(=O)N2CCOCC2)cc1NC(=O)CSc1cc(C)ccc1C`, the inhibition is 1.57% (inactive). Under `COC(=O)c1ccccc1NS(=O)(=O)c1ccc2[nH]c(=O)[nH]c2c1` stands 17.7% (inactive). Under `CCc1nnc(NC(=O)CSc2nnnn2-c2cccc(C(C)=O)c2)s1` stands 54.4% (active); under `CCCc1nc(SCC(=O)Nc2ccccc2OC)c2c(=O)n(C)c(=O)n(C)c2n1`, -6.56% (inactive); under `Cc1ccc(NC(=O)NC2CCCCC2)cc1S(=O)(=O)N1CCOCC1`, 5.45% (inactive). For `CC1CC(C)CN(C(=O)CCNC(=O)Cn2cnc3ccccc3c2=O)C1` (configuration not stated) the value was -2.21% (inactive).

Turning to `CCc1nn(CCCC(=O)NCc2ccc(C)cc2)c(=O)c2cc3occc3n12`, the inhibition was -4.08% (inactive).

As for `COc1ccccc1C(=O)N1CCN=C1SCc1cccnc1`, the inhibition is 11.4% (inactive).

`O=C(CSc1nc(-c2ccccc2)cs1)Nc1cccc([N+](=O)[O-])c1`: the inhibition was 27.9% (inactive). Under `CCCCN(CC)CCNC(=O)CCNC(=O)Cn1ccc2ccccc2c1=O` stands -0.99% (inactive); under `O=C(CCC(=O)OCC(F)(F)C(F)F)NCc1ccccc1`, 108% (active). Under `CC1(C)C/C(=N/Nc2ccc([N+](=O)[O-])cc2[N+](=O)[O-])C(C)(C)O1` stands -6.77% (inactive); under `COc1ccccc1N(C)C(=O)c1cc(S(=O)(=O)N2CCc3ccccc32)cn1C`, -4.87% (inactive); under `FC(F)(F)Oc1ccc(NC(=S)NCc2ccccc2)cc1`, 44.6% (inactive). For `Cc1cccc(CS(=O)(=O)c2ncc(Cl)c(C(=O)Nc3ccc(F)cc3)n2)c1`, the inhibition was 52.3% (active).

For the compound `COc1ccc(/C=C/C(=O)Nc2c(C)nn(C)c2C)cc1COc1ccc(Br)cc1`, the inhibition was 60.5% (active). Under `COc1ccc(/C=C2\CCc3ccccc3C2=O)c(OC)c1OC` stands 89.8% (active); under `CCC(C)C(NC(=O)C1CCC(=O)N1C(=O)OCc1ccccc1)C(=O)NC(C(=O)N1CCCC1C(N)=O)C(C)CC` (configuration not stated), 2.28% (inactive).

Broadly, the inhibition is the change of the read-out against control, counted positive when it falls.
